Laboratory results as given in PubChem BioAssay (Tox21).
“And” between values parts separate entries of the source, which are not always exact repeats. Equal values may be shown once. Records with an inconclusive call do not appear. The source made the active and inactive calls. Unless noted, calls follow the shape of the dose curve; as a rule, active = well fitted curve in the direction sought with a large enough effect in the repeat runs; inconclusive = weak or mixed curves; inactive = no such curve, though single readings can be large; an effect the other way counts as inactive or inconclusive.

Columns and labels:
[1] = qHTS assay for small molecules that induce genotoxicity in human embryonic kidney cells expressing luciferase-tagged ATAD5 (AID 651632); also: nearly all actives have a fitted effect of over 15% in size; also: potency is read from the fitted curve at half-maximal effect
In short: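 DMSO vehicle served as the control. HEK293T reporter cells, 16 hr at 37C, then 30 min Amplite at room temperature; ATAD5 induction is measured as luciferase activity.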

[2] = qHTS assay for small molecule agonists of the p53 signaling pathway - cell viability (AID 651633; calls by dose curve; also: nearly all actives have a fitted effect of over 30% in size; also: potency is read from the fitted curve at half-maximal effect)
In short: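 Viability counter-read: CellTiter-Glo luminescence (30 min, room temperature) in the same p53RE-bla plates. These plates had been exposed to compounds for 16 h at 37 C.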

[3] = qHTS assay for small molecules that induce genotoxicity in human embryonic kidney cells expressing luciferase-tagged ATAD5 - cell viability (AID 651634; calls by dose curve; also: nearly all actives have a fitted effect of over 25% in size; also: potency is read from the fitted curve at half-maximal effect)
In short: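 Here HEK293T cells with the ATAD5 luciferase reporter are incubated with test compounds for 15.5 hr, and cytotoxicity is then gauged by measuring protease activity in live cells using fluorescence.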

[4] = qHTS assay to test for compound auto fluorescence at 590 nm (red) in HepG2 cells (AID 720674)
In short: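 Red autofluorescence (Ex/Em 540/590 nm, Rose Bengal sodium equivalents) was measured in HepG2 cells, 2,000 per well in MEM plus 10% FBS, plated overnight at 37 C. Readings were taken 1 hr after adding 23 nL compound or DMSO, at 37 C and 5% CO2.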

[5] = qHTS assay to test for compound auto fluorescence at 535 nm (green) in HepG2 cells (AID 720675)
[6] = qHTS assay to test for compound auto fluorescence at 460 nm (blue) in HEK293 cells (AID 720678)
In short: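 Blue-channel (Ex/Em 405/460 nm) intensity measured in HEK293 cultures after overnight compound exposure at 37C; signal expressed relative to triamterene. Cells plated 2,000 per well in 10% dialyzed FBS medium and allowed 4-5 hr to attach.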

[7] = qHTS assay to test for compound auto fluorescence at 590 nm (red) in HEK293 cells (AID 720679)
In short: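 Red-channel autofluorescence (Ex/Em 540/590 nm; Rose Bengal sodium reference) was measured after overnight 37C, 5% CO2 exposure of attached HEK293 cells, 2,000 per well in medium with 10% dialyzed FBS.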

[8] = qHTS assay to test for compound auto fluorescence at 535 nm (green) in HEK293 cells (AID 720680)
[9] = qHTS assay to test for compound auto fluorescence at 460 nm (blue) in HEK293 cell free culture (AID 720681)
In short: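 Blue fluorescence (Ex 405/Em 460 nm, triamterene-equivalent) was read immediately after pin transfer of compound or DMSO into medium (DMEM, 10% FBS) without cells.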

[10] = qHTS assay to test for compound auto fluorescence at 535 nm (green) in HEK293 cell free culture (AID 720682)
In short: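 Read-out: 485/535 nm fluorescence intensity, calibrated against fluorescein. Medium only (DMEM + 10% FBS, no cells); test compound or DMSO vehicle added by pintool before plate reading.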

[11] = qHTS assay to test for compound auto fluorescence at 590 nm (red) in HEK293 cell free culture (AID 720683)
In short: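 Red-channel autofluorescence of compounds in culture medium (DMEM, 10% FBS), no cells, measured at 540/590 nm. Rose Bengal sodium is the reference fluorophore for equivalence.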

[12] = qHTS assay to test for compound auto fluorescence at 590 nm (red) in HepG2 cell free culture (AID 720684)
In short: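 No cells present: MEM + 10% FBS only. Compound pinned in, red label read (540/590 nm). Activity = fluorescence equivalent to Rose Bengal sodium.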

[13] = qHTS assay to test for compound auto fluorescence at 460 nm (blue) in HepG2 cell free culture (AID 720685)
In short: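 Cell-free plates of MEM plus 10% FBS received 23 nL compound or DMSO vehicle; blue-channel (405/460 nm) intensity scored against triamterene as reference fluorophore.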

[14] = qHTS assay to test for compound auto fluorescence at 535 nm (green) in HepG2 cell free culture (AID 720686)
[15] = qHTS assay to test for compound auto fluorescence at 460 nm (blue) in HepG2 cells (AID 720687)
In short: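 Blue-channel autofluorescence (Ex/Em 405/460 nm, triamterene-equivalent) was measured after 1 hr compound exposure at 37 C, 5% CO2. Cells were HepG2, plated overnight at 37 C in MEM plus 10% FBS.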

[16] = target: Glucocorticoid receptor (Homo sapiens) (UniProt P04150); assay: qHTS assay to identify small molecule agonists of the glucocorticoid receptor (GR) signaling pathway (AID 720691; active = well fitted activation curve with a large enough effect in the signal ratio in the repeat runs, not every such curve was filed as active; the % refers to the signal ratio); conditions: GR-bla HeLa, beta-lactamase reporter ratio, 18 h; activation: at 62.4 µM (top of the series)
In short: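 Compounds in DMSO, alongside positive controls, were added to GR-bla HeLa reporter cells and incubated 18 h at 37 C; GRE-driven beta-lactamase was detected by fluorescence after 2 h with FRET substrate at room temperature.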

[17] = qHTS assay for small molecule disruptors of the mitochondrial membrane potential (AID 720635); also: potency is read from the fitted curve at half-maximal effect
In short: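 Mitochondrial membrane potential tracked with Mito-MPS dye, red aggregates (ex 540/em 590 nm) against green monomers (ex 490/em 535 nm). Compound treatment 1 hr at 37C, dye 30 min in HepG2.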

[18] = target: Glucocorticoid receptor (Homo sapiens) (UniProt P04150); assay: qHTS assay to identify small molecule antagonists of the glucocorticoid receptor (GR) signaling pathway (AID 720692; active = well fitted inhibition curve with a large enough effect in the signal ratio in the repeat runs, not every such curve was filed as active; the % refers to the signal ratio; also: potency is read from the fitted curve at half-maximal effect)
In short: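 In a 1536-well cell format, compounds were added 4 h after seeding GR-bla HeLa cells, together with dexamethasone at 5 nM final; reporter activity was measured by FRET-substrate fluorescence following 18 h at 37 C.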

[19] = qHTS assay for small molecule disruptors of the mitochondrial membrane potential - cell viability (AID 720634; calls by dose curve;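 also: human HepG2 liver cancer cells; nearly all actives have a fitted effect of over 20% in size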)
In short: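 Viability of HepG2 cells is scored from ATP content by luminescence; cells are exposed to compound for 1 hr at 37 C and 5% CO2, then dosed with m-MPI dye before the CellTiter-Glo reagent.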

Measured: Potency

Sequence of Glucocorticoid receptor (Homo sapiens) (P04150 whole entry, looked up): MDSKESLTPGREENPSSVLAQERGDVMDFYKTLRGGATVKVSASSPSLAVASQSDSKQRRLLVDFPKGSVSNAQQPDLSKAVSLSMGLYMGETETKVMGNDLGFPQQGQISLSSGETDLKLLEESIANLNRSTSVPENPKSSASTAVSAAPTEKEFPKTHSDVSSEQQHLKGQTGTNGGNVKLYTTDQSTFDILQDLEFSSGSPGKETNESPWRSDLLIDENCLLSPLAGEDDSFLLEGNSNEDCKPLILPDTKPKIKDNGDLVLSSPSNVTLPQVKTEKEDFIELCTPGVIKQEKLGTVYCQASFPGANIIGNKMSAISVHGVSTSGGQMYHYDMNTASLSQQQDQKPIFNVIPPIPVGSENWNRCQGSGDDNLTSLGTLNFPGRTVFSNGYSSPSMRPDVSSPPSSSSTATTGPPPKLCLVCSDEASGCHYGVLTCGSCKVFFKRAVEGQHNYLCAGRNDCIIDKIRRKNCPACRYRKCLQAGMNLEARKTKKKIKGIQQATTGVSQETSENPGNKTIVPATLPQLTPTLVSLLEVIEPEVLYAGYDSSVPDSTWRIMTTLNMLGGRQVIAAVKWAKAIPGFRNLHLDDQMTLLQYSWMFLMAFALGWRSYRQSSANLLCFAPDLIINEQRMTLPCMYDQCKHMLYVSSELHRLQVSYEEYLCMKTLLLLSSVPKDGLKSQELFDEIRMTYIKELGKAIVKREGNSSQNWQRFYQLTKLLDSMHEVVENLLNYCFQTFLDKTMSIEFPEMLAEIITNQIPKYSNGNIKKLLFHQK

C=CC(=O)OCC(CO)(COC(=O)C=C)COC(=O)C=C
active: [1] 4.87 µM and 5.45 µM | [2] 4.34 µM | [3] 12.2 µM and 15.4 µM
not listed: [16] | [17] | [18] | [19]
inactive: all other assays above

CCCCN(CCCC)C(=O)N(CCCC)CCCC
not listed: [17] | [18] | [19]
inactive: all other assays above

Oc1ccc2c(c1)-c1ccccc1C2
active: [17] 9.69 µM
not listed: [15] | [16] | [18] | [19]
inactive: all other assays above

C1CCCC1
not listed: [16] | [18] | [19]
inactive: all other assays above

CCCCCCCCOc1ccccc1C(=O)Nc1ccc(C(=O)OCC[N+](C)(CC)CC)cc1
active: [2] 23.7 µM | [17] 31.2 µM
not listed: [7] | [16] | [18] | [19]
inactive: all other assays above

CCN(C(=O)N(CC)c1ccccc1)c1ccccc1
not listed: [17] | [19]
inactive: all other assays above

CCCCCCCCOC(=O)c1ccc(O)cc1
active: [17] 17.2 µM
not listed: [16] | [18] | [19]
inactive: all other assays above

Cc1ccc(O)c2ncccc12
not listed: [16] | [17]
inactive: all other assays above

CCCCC(CC)COC(=O)c1ccccc1C(=O)O (configuration not stated)
active: [18] 39.6 µM
not listed: [14] | [17]
inactive: all other assays above

CCCCN1CCCC[C@H]1C(=O)Nc1c(C)cccc1C
not listed: [15] | [16] | [17] | [18]
inactive: all other assays above

CC1(C)CCC(C)(C)c2cc(C(=O)Nc3ccc(C(=O)O)cc3)ccc21
active: [2] 61.1 µM | [17] 54.5 µM
not listed: [3] | [16] | [18]
inactive: all other assays above

N#CSc1ccc(N)c([N+](=O)[O-])c1
active: [3] 61.5 µM | [17] 61.5 µM
not listed: [2] | [15] | [18]
inactive: all other assays above

Oc1ccc2cc(SSc3ccc4cc(O)ccc4c3)ccc2c1
active: [17] 38.6 µM and 24.3 µM
not listed: [3] | [5] | [15] | [16] | [18]
inactive: all other assays above

CCCCC(CC)COP(=O)(O)OCC(CC)CCCC (configuration not stated)
active: [17] 68.7 µM | [18] 49.1 µM
not listed: [2] | [16]
inactive: all other assays above
